This is an account of results in PubChem BioAssay (NCI).

SMILES strings stand for the structures. The panel holds about 79,000 compounds, 15% with a hit somewhere; the sample as a whole holds those more often. Calls of active or inactive are those of the source. Cut-off read from the data, not from the text of the source: active = growth inhibition above about 70%; inactive = the rest.

This assay in a line: NCI Yeast Anticancer Drug Screen. Data for the bub3 strain (AID 167). As to conditions: S. cerevisiae bub3 mutant strain, at 50.0 µM, stronger effect = higher value. The essentials:
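Compounds were applied to a genetically altered yeast strain carrying a cell-cycle control defect. Growth inhibition was scored against vehicle-treated controls.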
Turning to `CCOC(=O)C(NC(C)=O)C(C)O` (centres undefined), the growth inhibition is 2.95% (inactive).

On to `NC(=O)/C(=N/O)c1ccccc1`, for which the growth inhibition is -1.2% (inactive).

`CC1CC(C)(C)C(C[NH-])C1[NH-].[Cl][Pt+2][Cl]` (centres undefined): the growth inhibition is 28.9% (inactive).

For `NC1C2C3C=CC(C3)C12` (centres undefined), the growth inhibition was -5.2% (inactive).

On to `CC(=O)Nc1cccc2c(OC(C)=O)cccc12`, for which the growth inhibition is 7.6% (inactive).

Take `N#Cc1c(-c2ccco2)cc(-c2ccccc2)[nH]c1=O`: the growth inhibition was 9.7% (inactive).

In the case of `COn1c(-c2ccccc2)nc2c1C(=O)N(C)CN2C`, the growth inhibition is -6.9% (inactive).

As to `CCCCCC(=O)OCCCCCO`, the growth inhibition was 2.6% (inactive).

With `O=C1CCSC(=S)N1c1ccc(F)cc1F`, the growth inhibition was 4.7% (inactive).

In the case of `O=C(Cc1ccccc1)N(c1ccccc1)c1ccccc1`, the growth inhibition is 49.9% (inactive).

In the case of `CCCCN(CCCC)Cc1ccnc(C)c1O`, the growth inhibition is 3.75% (inactive).

With `COc1ccc2nc(NC(=O)Nc3ccc(Cc4ccc(NC(=O)Nc5nc6ccc(OC)cc6s5)cc4)cc3)sc2c1`, the growth inhibition is -8.65% (inactive).

Consider `N#Cc1c(N)nc2c3c1NC(=O)C(C(N)=O)C3c1ccccc1O2` (centres undefined), for which the growth inhibition was -2.6% (inactive).

As to `C/C(CC(=O)Nc1ccccn1)=N\c1ccccn1`, the growth inhibition is 1.95% (inactive).

On to `CCc1cc(CSc2ccc(Cl)cc2)ccc1N`, for which the growth inhibition is 98% (active).

Consider `C=CCO[Si](OCC=C)(OCC=C)OCC=C`, for which the growth inhibition is 9.6% (inactive).

As for `CC(=O)c1sc2c(c1OC(=O)c1ccc(Cl)cc1)c(=O)n(-c1ccccc1)c(=S)n2-c1ccccc1`, the growth inhibition was 11.9% (inactive).

For `OCC1CC=CCC1` (centres undefined), the growth inhibition is -27.1% (inactive).

On to `C=CCNCC(O)C(F)(F)C(F)(F)C(F)(F)C(F)(F)C(F)(F)C(F)(F)F` (centres undefined), for which the growth inhibition is 7.55% (inactive).
